GSTO1 inh: GSTO1 inhibition, counter-screen for RBBP9 inhibitors; P78417; recombinant GSTO1, activity-based probe fluorescence polarization; inhibition, % at 5.96 µM; 1.1% of 300,000 active;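 active = inhibition above the campaign mean inhibition plus 3 SD, cut at about 35% in these data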
pPAFAH FP inh: inhibitors of human plasma PAF acetylhydrolase (pPAFAH); recombinant pPAFAH, FP-rhodamine probe fluorescence polarization; inhibition, % at 3.39 µM; 1.5% of 330,000 active;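 active = inhibition above the mean inhibition across the screen plus 3 SD, cut at about 25% in these data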;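 note: inhibitors block binding of the rhodamine activity-based probe so polarization drops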
PAD4 FP inh: blocks human protein arginine deiminase 4; 0.41% of 330,000 active; inhibition, % at 6.36 µM; Q9UM07; recombinant PAD4, RCA probe fluorescence polarization;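 active = percent inhibition above a cutoff equal to the mean of all tested compounds plus 3 SD, cut at about 15% in these data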
Target sequence (Q9UM07 whole entry, looked up): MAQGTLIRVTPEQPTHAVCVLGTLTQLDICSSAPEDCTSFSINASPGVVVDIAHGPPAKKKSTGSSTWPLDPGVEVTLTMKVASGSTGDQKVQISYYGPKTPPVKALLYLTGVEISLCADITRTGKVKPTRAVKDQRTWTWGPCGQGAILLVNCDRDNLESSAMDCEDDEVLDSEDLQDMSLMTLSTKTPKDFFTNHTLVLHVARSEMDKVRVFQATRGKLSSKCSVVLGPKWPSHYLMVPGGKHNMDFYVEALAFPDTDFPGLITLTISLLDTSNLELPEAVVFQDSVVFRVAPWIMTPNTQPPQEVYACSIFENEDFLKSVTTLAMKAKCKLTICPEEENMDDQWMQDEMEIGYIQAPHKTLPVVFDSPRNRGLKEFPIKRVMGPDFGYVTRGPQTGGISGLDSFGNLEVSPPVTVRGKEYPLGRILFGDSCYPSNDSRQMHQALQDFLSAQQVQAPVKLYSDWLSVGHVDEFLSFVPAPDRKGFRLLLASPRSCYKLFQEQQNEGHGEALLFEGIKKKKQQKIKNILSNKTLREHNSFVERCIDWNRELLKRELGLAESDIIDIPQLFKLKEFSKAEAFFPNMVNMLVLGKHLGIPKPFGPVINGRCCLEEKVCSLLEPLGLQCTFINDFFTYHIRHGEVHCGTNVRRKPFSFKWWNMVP
PME-1 primary: PME-1 (human) inhibition; inhibition, % at 5.9 µM; Q9Y570; 0.53% of 320,000 active; recombinant PME-1, FP-Rh probe fluorescence polarization;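 active = inhibition above the campaign mean of all compounds plus 3 SD, cut at about 26% in these data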;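 note: competitive labeling of PME-1 active site by serine hydrolase directed probe; inhibitors block probe labeling so polarization falls and inhibition rises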
Fam108B counter: Fam108B inhibition, counter-screen for RBBP9 inhibitors. recombinant Fam108B, FP-Rh probe fluorescence polarization. inhibition, % at 9.51 µM. 0.33% of 300,000 active;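 active = inhibition above the screen mean inhibition plus 3 SD, computed separately per campaign, cut at about 18% in these data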;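 note: inhibitors lower polarization as less probe binds the enzyme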
Numbers stand for hits; - = inactive; . = no result given. In the library only some 2.3% were active in any assay of this set; here they are far more common.

SMILES | GSTO1 inh | pPAFAH FP inh | PAD4 FP inh | PME-1 primary | Fam108B counter
O=C(NCc1ccco1)c1ccccc1NS(=O)(=O)c1ccc(Br)s1 | - | 28 | - | - | -
CNc1nc(C23CC4CC(CC(C4)C2)C3)cs1 | - | - | - | - | -
COC(=O)CNC(=O)c1ccc(F)cc1 | - | - | - | - | -
CCOC(=O)/C(C#N)=C/c1cc(C)n(-c2ccc(C)cc2)c1C | - | 26 | - | - | -
COc1ccc(NS(=O)(=O)c2cccc(-c3nnc4n3CCCCC4)c2)cc1 | - | 29 | - | - | -
O=c1c2ccccc2nc(COc2ccccc2)n1/N=C/c1cc([N+](=O)[O-])ccc1O | - | 26 | - | - | -
CCOc1ccc(NC(=O)CSc2nnc(Cn3cnc4ccccc43)n2C)cc1 | - | - | - | - | -
O=c1oc2ccccc2c(O)c1CN1CCCCC1 | - | - | - | - | -
CCCOc1ccc(N2C(=O)CC(N(O)c3ccccc3)C2=O)cc1 (centres undefined) | - | - | - | - | -
Cc1ccc(-c2[nH]nc3c2C(c2ccoc2)C(C#N)=C(N)O3)cc1C (centres undefined) | 44 | - | - | - | -
Cc1ccc(NS(=O)(=O)c2cc(C(=O)OCC(=O)NCC3CCCO3)ccc2C)cc1 (centres undefined) | - | 34 | - | - | -
COc1cccc(N2CCN(c3ncnc4c3[nH]c3ccccc34)CC2C)c1 (centres undefined) | - | - | - | - | -
CC(=O)Nc1ccc(S(=O)(=O)N2CCC(C(=O)O)(c3ccccc3)CC2)cc1 | - | - | - | - | -
COc1cccc(N2CCN(c3ncnc4c3[nH]c3ccc(F)cc34)CC2C)c1 (centres undefined) | - | - | - | 28 | -
O=C(CSc1nnc2c(n1)[nH]c1ccccc12)Nc1ccc2c(c1)OCO2 | - | - | - | - | -
O=C(O)c1ccccc1-c1ccccc1C(=O)Nc1ccc(-c2nc3cc(Cl)ccc3o2)cc1 | - | - | - | 31.1 | -
COc1ccc(C(C)=NNc2ccc([N+](=O)[O-])cc2S(=O)(=O)Nc2ccccc2C(=O)O)c(OC)c1 | . | 31 | - | . | .
COc1ccc(-c2csc(NC(=O)C3CC(=O)N(c4ccc5c(c4)OCCO5)C3)n2)cc1 (centres undefined) | - | 25 | - | - | -
Oc1c(I)cc(I)c2cccnc12 | - | 33 | - | - | -
CC1CCC(C(C)C)C2=C1C(C#N)(C#N)C(C#N)(C#N)C(c1ccccc1)N2 (centres undefined) | - | - | - | - | -
Cc1ccc2nsnc2c1NC(=O)c1ccc([N+](=O)[O-])o1 | - | - | - | - | -
O=C(O)c1ccc2c(c1Nc1ccccc1)C(=O)c1ccccc1C2=O | - | - | - | - | -
CCN(CC)C(=O)CSc1nc(O)cc(=O)n1-c1ccccc1OC | - | 25 | - | - | -
O=C(Cn1cc([N+](=O)[O-])cn1)NCc1cc2ccccc2[nH]1 | - | - | - | - | -
Cc1cc(Cl)cc(C)c1OCCOCCNCc1ccccc1 | - | - | - | - | -
SMILES | GSTO1 inh | pPAFAH FP inh | PAD4 FP inh | PME-1 primary | Fam108B counter
CCC1Sc2ccc(S(=O)(=O)CCC(=O)Nc3ccc(OC(F)(F)F)cc3)cc2NC1=O (centres undefined) | - | - | - | 26 | -
Cc1cccc(N2CSC3=C(C#N)C(c4ccc(C)o4)CC(=O)N3C2)c1 (centres undefined) | - | 47 | - | - | -
Cc1ccc(-c2c3c(nc4sc(C(N)=O)c(N)c24)CCC3)cc1 | - | 28 | - | - | -
COc1cc(C(C)=O)ccc1OCC(=O)NCC(c1ccc(F)cc1)N1CCOCC1 (centres undefined) | . | 28.1 | - | . | .
O=C1CN(C(=O)c2ccccc2)C(c2ccccc2)c2cc(F)ccc2N1 (centres undefined) | - | - | - | - | -
CC(=O)c1sc(N/N=C\c2c(O)ccc3ccccc23)nc1C | - | 34 | - | - | -
Cc1cc(C)cc(OCC(=O)OCC(=O)NC2CC2)c1 | . | 27 | - | . | .
C[C@H](NC(=O)c1ncn(Cc2ccccc2)c1C(=O)N[C@@H](C)c1ccccc1)c1ccccc1 | . | - | - | - | .
CCCCN(CCCC)CCNC(=O)c1cn(C)c2ccc(S(=O)(=O)N(C)C3CCCCC3)cc2c1=O | - | - | - | 66 | -
O=C1c2sc3nc4n(c(=O)c3c2CCC1Br)CCCCC4 (centres undefined) | 55 | - | - | - | -
CC(C)(C)c1ccc(C(=O)NCCOc2ccccc2F)cc1 | - | - | - | - | -
C/C(=C1\SC(N2CCOCC2)=NC1=O)c1ccccc1 | - | - | - | - | -
O=C(/C=C/c1ccc(S(=O)(=O)NCc2ccco2)cc1)NCc1cccc(Cl)c1 | - | 29 | - | - | -
COC(=O)c1cc(S(=O)(=O)NCc2ccc3c(c2)OCO3)cn1C | - | - | - | - | -
O=C(/C=C/c1ccc([N+](=O)[O-])s1)N1CCCCC1 | 35 | - | - | - | -
COc1ccccc1NCC(=O)N/N=C/c1c(O)ccc2ccccc12 | - | - | - | - | -
O=C(CCOc1ccccc1)N1CCN(c2ccc(O)cc2)CC1 | - | 31 | - | - | -
O=C(Cc1ccccn1)c1ccc(Cl)cc1 | - | - | - | - | -
COc1ccc(OCCn2cc(/C=N/NC(=O)c3ccncc3)c3ccccc32)cc1 | - | - | - | 32 | -
COc1ccc2[nH]c3c(c2c1)CCN1C(=O)C(CC(=O)NC/C=C(\C)CCC=C(C)C)C[C@H](C(=O)N(C(C)C)C(C)C)[C@@]31C (some centres undefined) | . | 26 | - | . | .
CCC(=O)Nc1ccc(S(=O)(=O)Nc2cccc(C)c2)cc1OC | - | 30.2 | - | - | -
COc1ccccc1NC(=O)c1cnc(SCC(=O)NCC2CCCO2)n(C)c1=O (centres undefined) | - | - | - | - | -
COc1ccccc1S(=O)(=O)Nc1cccc(-c2nnc3n2CCCCC3)c1 | - | - | - | - | -
O=c1[nH]c(SCc2ccccc2Cl)nc2c1CCC2 | - | - | - | - | -
Cn1c(SCC(=O)Nc2ncc(C(F)(F)F)cc2Cl)nnc1-c1ccc(Cl)cc1 | - | - | - | - | -
SMILES | GSTO1 inh | pPAFAH FP inh | PAD4 FP inh | PME-1 primary | Fam108B counter
O=C(c1ccc(Oc2cc(Cl)cc(Cl)c2)o1)N1CCCCC1 | - | 32 | - | - | -
COc1cc(OC)c(C2CC(=O)N3CN(c4ccccc4C)CSC3=C2C#N)cc1OC (centres undefined) | 36 | - | - | - | -
CC(C)Oc1ccc(S(=O)(=O)N2CCCCC2)cc1NC(=O)CN1C(=O)NC(C)(c2ccccc2)C1=O (centres undefined) | - | - | - | 39 | -
CC(=O)Nc1c2c(nn1-c1ccccc1C)CS(=O)(=O)C2 | - | - | - | - | -
C[C@H](CO)N1C[C@H](C)[C@@H](CN(C)S(=O)(=O)c2cn(C)cn2)Oc2ccc(NC(=O)Cn3cnnn3)cc2C1=O | . | - | - | . | .
Cc1ccc(N=Nc2ccc(O)c3ncccc23)cc1C | - | - | - | - | -
CN(C)CC(=O)Nc1ccc(Oc2ccc(Cl)cc2)cc1 | - | 26 | - | - | -
COc1cc(NC(=O)CSc2ncnc3scc(-c4ccccc4)c23)c(C(=O)O)cc1OC | - | 31 | - | - | -
COc1cc2c(cc1NC(=O)Nc1ccc(C)cc1)oc1ccccc12 | - | - | - | - | -

High-throughput results: PubChem BioAssay, The Scripps Research Institute Molecular Screening Center
